Screening data (PubChem BioAssay)
In the library only some 12% were active in any assay of this set; here they are far more common.
SARS PLP yeast – SARS-CoV PLP inhibition in yeast. S. cerevisiae expressing SARS-CoV PLpro, growth rescue. Potency, µM (series often up to 32.9 µM), inactives show at the highest dose activity, positive = growth rescue, hits mostly activators. 0.19% of 330,000 active; calls by dose curve; also: 0% is about no effect; nearly all actives have a fitted effect of over 55% in size
Pf growth 96h – inhibits malaria parasite growth, 96 h. P. falciparum luciferase reporter growth, 96 h. Potency, µM (highest dose often 28.7 µM), inactives show at the top dose activity change, negative = inhibition, hits mostly inhibitors. 6.9% of 320,000 active; also: % is scaled to controls: 0 for no effect and ±100 for the full control effect
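Compounds incubated with erythrocytes infected by luciferase-expressing P. falciparum (2% hematocrit, 0.05% parasitemia final) for 96 hours, 37 C in 5% CO2. Growth inhibition scored as decreased luciferase luminescence.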
Pf growth 48h – P. falciparum growth inhibition at 48 hours (one generation); Potency, µM (series often up to 28.7 µM), without a hit: at the highest dose activity change, negative = inhibition, hits mostly inhibitors; P. falciparum luciferase growth in erythrocytes, 48 h; 5.9% of 310,000 active; AID 504832; also: % is scaled to controls: 0 for no effect and ±100 for the full control effect
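Luciferase-expressing P. falciparum in infected erythrocytes (2% hematocrit, 0.1% parasitemia final) in RPMI 1640/0.5% Albumax were exposed to compound for 48 hours at 37 C, 5% CO2; growth read as luminescence.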
Sm TGR block – blocks Schistosoma mansoni thioredoxin glutathione reductase | purified TGR, DTNB reduction, TNB absorbance 405 nm | Potency, µM (titrated, usually from 114 µM), without a hit: at the top dose activity change, negative = inhibition, most hits filed as inhibitors | AID 485364 | Q962Y6 | 3% of 360,000 active; also: % is scaled to controls: 0 for no effect and ±100 for the full control effect; nearly all actives have a fitted effect of over 60% in size
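Kinetic colorimetric format: TGR-catalysed, NADPH-driven DTNB reduction monitored via TNB absorbance. Enzyme dispensed at 20 nM; compound exposure 15 min at room temperature before reaction start.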
Active calls of the source: *; ? = inconclusive; . = not tested or not shown. Unless noted, calls follow the shape of the dose curve; as a rule, active = well fitted curve in the direction sought with a large enough effect; inconclusive = small, poorly fitted or top-dose-only effect, or another doubt; inactive = no such curve, though single readings can be large; an effect the other way counts as inactive or inconclusive. Potency is read from the fitted curve at half-maximal effect.

SMILES | SARS PLP yeast | Pf growth 96h | Pf growth 48h | Sm TGR block
C=C(C(=O)c1ccccc1)C(C(=C)C(=O)c1ccccc1)c1ccc(OC)cc1 | 0.1% | ? | 2.08µM* | 3.3%
CC(=O)CCc1ccc(OCC(O)CNC2CCCc3ccccc32)cc1 (stereo unspecified) | -10.8% | ? | ? | -2.6%
O=C(NC12CC3CC(CC(C3)C1)C2)c1ccc([N+](=O)[O-])o1 | -13.8% | ? | 5.22µM* | 0.0%
COc1ccccc1NC(=S)N(Cc1ccco1)Cc1cc2cc(C)cc(C)c2[nH]c1=O | 5.1% | -17.1% | 3.29µM* | -4.4%
O=C(NCCC(=O)N1CCC2(CC1)NCCc1[nH]cnc12)c1ccc(Br)cc1 | -0.9% | ? | -12.8% | 2.3%
COCCN(CC(=O)Nc1cccc(C)c1C)C(=O)c1oc2ccccc2c1C | -0.4% | . | . | .
O=C(Nc1ccccc1N1CCOCC1)c1ccc([N+](=O)[O-])s1 | -4.9% | . | . | .
COC(=O)C1=C(c2ccc(F)cc2OCc2ccccc2)C[C@@H]2CC[C@H]1N2C(=O)NC1CCN(Cc2ccccc2)CC1 | 1.4% | ? | 13.1µM* | 3.6%
CC12CCC(C(=O)N(CSC(=S)N/N=C\c3ccccc3)C1=O)C2(C)C (stereo unspecified) | 10µM* | ? | ? | 4.47µM*
CN(C(=O)Cn1cc(S(=O)(=O)Cc2ccccc2Cl)c2ccccc21)c1ccccc1 | . | . | . | 7.1%
Cc1ccc(C)c(N2CCN(C(=O)Cn3cnc4onc(-c5ccc(F)cc5)c4c3=O)CC2)c1 | . | . | . | 3.6%
CCCc1nc(SCC(=O)NC2CC2)c2c(C)c(C)sc2n1 | 1.0% | -13.1% | 6.2% | -0.1%
Cc1ccc(-c2cc(-c3ccc4c(c3)NC(=O)CO4)nc3c2COc2ccc(C)cc2-3)cc1 | . | . | . | 4.2%
Cc1cccc(CSc2ncc(Cl)c(C(=O)Nc3nc4ccc(F)cc4s3)n2)c1 | . | . | . | -4.8%
O=C(c1ccc(S(=O)(=O)Cc2ccccc2F)c([N+](=O)[O-])c1)N1CCCC1 | -0.6% | ? | -15.9% | 10µM*
CCOC(=O)C1=C(C)NC(=O)NC1c1ccc2c(c1)OCO2 (stereo unspecified) | 16.1% | 6.9% | -27.5% | 5.9%
COC(=O)C1=C(C)N(Cc2ccccc2)C(=NCc2ccccc2)N[C@H]1c1cccc(C(F)(F)F)c1 | -13.5% | . | . | .
O=c1cc(-c2ccccc2)[nH]n1-c1nc2ccccc2s1 | -2.7% | 5.22µM* | 15.5% | -25.1%
O=C(CSc1nnnn1-c1ccccc1F)Nc1nc2ccccc2s1 | 16.6% | -12.6% | . | -17.8%
CC(=O)Nc1ccc(C2CC(c3ccc(Cl)cc3)=NN2c2ccccc2)cc1 (stereo unspecified) | -6.6% | 4.65µM* | . | -3.9%
COC(=O)Cc1[nH]nc2c1C1(C(=O)N(Cc3ccccc3)c3ccccc31)C(C#N)=C(N)O2 (stereo unspecified) | -0.8% | 46.7% | -7.6% | 0.0%
Cc1ccc(C)c(C(=O)CN2C(=O)NC3(CCCCCC3)C2=O)c1 | 0.2% | 0.3% | ? | -3.5%
Cc1ccc(-c2nn3c(C)nnc3s2)cc1NC(=O)c1ccc(Br)o1 | -4.0% | ? | . | 50.1µM*
O=C(Cn1nc(Cc2cccnc2)c2ccccc2c1=O)Nc1cccc(C(F)(F)F)c1 | . | . | . | -1.9%
COc1ccccc1N1CCN(C(=O)c2cnn(C(C)(C)C)c2C2CCN(C(=O)OC(C)(C)C)CC2)CC1 | . | . | . | -2.4%
SMILES | SARS PLP yeast | Pf growth 96h | Pf growth 48h | Sm TGR block
CCCS(=O)(=O)c1c(S(=O)(=O)CCC)c2cc(C(C)(C)C)ccn2c1C(=O)c1ccc(C)cc1 | . | . | . | -8.5%
CC(C)c1nnc(NC(=O)c2nc(SCc3ccc(F)cc3)ncc2Cl)s1 | . | . | . | 2.4%
CC(=O)Nc1nc2ccccc2n1Cc1ccccc1 | -3.4% | 11.7µM* | ? | -2.2%
Cc1cc(C)cc(NS(=O)(=O)c2ccc3c(c2)c(=O)n(C)c(=O)n3C)c1 | -6.4% | . | 11.7µM* | 12.6%
Cc1cc2nc(/N=C(\N)NC(=O)N3c4ccccc4Sc4ccccc43)nc(C)c2cc1C | -16.7% | ? | 8.28µM* | 4.0%
CC(C)c1ccc(C2Sc3ccccc3NC3=C2C(=O)c2ccccc23)cc1 (stereo unspecified) | . | . | . | 0.8%
Cc1cc(C)c2nc(Cl)c(CN(Cc3ccco3)C(=O)Nc3ccccc3C)cc2c1 | -16.9% | ? | 11.7µM* | 6.2%
O=C(c1ccc(Cl)c(S(=O)(=O)N2CCOCC2)c1)N(Cc1ccco1)Cc1cccs1 | -2.7% | 2.62µM* | ? | ?
Nc1cc(-c2ccc(Cl)cc2)nn1-c1ccccc1 | -2.1% | 204.3% | 231.4% | -13.6%
COc1cccc(NC(=O)CC(=O)Nc2ccc3nc4n(c(=O)c3c2)CCCCC4)c1 | . | . | . | -2.8%
Cc1ccc(NC(=O)CCC(=O)Nc2nnc(C3CCCCC3)s2)cc1 | 1.4% | 45.7% | 26.6% | -29.4%
CCOC(=O)N1CCN(c2cc(N(C)CCO)c([N+](=O)[O-])c3nonc23)CC1 | 0.8% | -17.0% | -13.7% | 35.5µM*
O=C(Nc1nc(-c2ccccn2)cs1)c1cccc(-n2cnnn2)c1 | -0.9% | 0.928µM* | 1.17µM* | -2.9%
CCC(C)(C)n1nnnc1C(c1cccnc1)N1CCN(c2cccc(C(F)(F)F)c2)CC1 (stereo unspecified) | -29.8% | -0.1% | 9.28µM* | -2.3%
O=C(NCCCNCCCNC(=O)c1ccc(/C=N/O)nc1)c1ccc(/C=N/O)nc1 | 1.3% | 2.62µM* | 9.28µM* | -20.6%
Cc1oc(-c2ccc3ccccc3c2)nc1CN(C)C(C)c1ccncn1 (stereo unspecified) | 1.4% | 4.2% | 33.5% | 50.1µM*
COc1cc(NC(=O)CN2C(=O)C(c3ccc(C)cc3)=NC23CCCCC3)cc(OC)c1 | . | . | . | 12.2%
Cc1oc2c(CN3CCCC3)c(O)ccc2c(=O)c1-c1ccc(Br)cc1 | -0.7% | ? | 9.28µM* | -2.8%
Cn1c(N=Nc2ccccc2)nc2ccccc21 | -60.4% | 0.262µM* | 0.738µM* | -2.9%
Cc1cc(C)c(S(=O)(=O)N2CCN(C(=O)c3cc4ccccc4o3)CC2)c(C)c1 | -2.0% | ? | ? | -6.1%
c1ccc2sc(C3CCN(Cc4nnnn4Cc4ccc5c(c4)OCO5)CC3)nc2c1 | 14.6% | 8.6% | ? | -32.9%
CC(C)CC(=O)NC(c1ccccc1)c1c(O)ccc2ccccc12 (stereo unspecified) | 0.0% | ? | ? | 2.3%
Cc1cccc(CNC(=O)CN2C(=O)C3CCCCN3c3ccc(C(=O)N4CCCC4)cc32)c1 (stereo unspecified) | . | . | . | 3.0%
COc1ccc(/C=N/NC(=O)c2cc(O)c(O)c(O)c2)cc1Cn1cc([N+](=O)[O-])cn1 | 10µM* | 9.4% | ? | ?
COC(=O)C1=C(c2ccccc2OCc2ccccc2)C[C@@H]2CC[C@H]1N2C(=O)NC1CCN(Cc2ccccc2)CC1 | -6.5% | ? | 13.1µM* | -11.5%
COc1cc(C2C(C(=O)Nc3ccccc3)=C(C)Nc3nnnn32)cc(OC)c1OC (stereo unspecified) | . | . | . | -0.1%
O=C1NNC(c2ccccc2)=N/C1=C\c1ccccc1 | -0.2% | ? | -12.2% | 4.2%
CCN1/C(=C2\C(=O)N(C)C(=S)N2C)C=Cc2cc(OC)ccc21 | -14.3% | 0.0% | 14.7µM* | 4.3%
Cc1cccc(OCCCC(=O)Nc2nccs2)c1C | 0.4% | ? | 49.4% | 9.0%
O=C(c1ccc(S(=O)(=O)c2ccc(F)cc2)c([N+](=O)[O-])c1)N1CCCCCC1 | ? | -17.4% | 3.29µM* | ?
